The nature of experiment [1]: antimalarial activity against Dd2 strain (AID 2302;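 active means growth inhibition above 50% at the single 2 µM test dose, taken to imply half-maximal potency below 2 µM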;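 further: 0% = DMSO untreated growth and 100% = chloroquine plus artemisinin killed control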). The settings on record: P. falciparum Dd2 in RBCs, LDH growth readout, 72 h; at 2 µM; stronger effect = higher value.
Experiment [2] is described as follows: human hepatoma cell viability loss – ATP luminescence, cytotoxicity control for P. falciparum antimalarial project, primary screen (AID 2303;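 active means inhibition above 50%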;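 further: 0% = DMSO wells and 100% = digitonin-killed cells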). The settings on record: HepG2 viability, 24-48 h, at 10 µM, stronger effect = higher value.
The target in experiment [3] is L-lactate dehydrogenase (Plasmodium falciparum (isolate CDC / Honduras)) (UniProt Q27743). Nature of the experiment: PfLDH activity inhibition – cell lysate, 3D7 strain, counter-screen for P. falciparum growth inhibition project (AID 2304; call rule not given here;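 further: 0% = vehicle and 100% = reference inhibitor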). The settings on record: P. falciparum 3D7 crude extract, LDH APAD/NBT absorbance; at 2 µM; stronger effect = higher value.
Chain of L-lactate dehydrogenase (Plasmodium falciparum (isolate CDC / Honduras)) (Q27743 whole entry, looked up): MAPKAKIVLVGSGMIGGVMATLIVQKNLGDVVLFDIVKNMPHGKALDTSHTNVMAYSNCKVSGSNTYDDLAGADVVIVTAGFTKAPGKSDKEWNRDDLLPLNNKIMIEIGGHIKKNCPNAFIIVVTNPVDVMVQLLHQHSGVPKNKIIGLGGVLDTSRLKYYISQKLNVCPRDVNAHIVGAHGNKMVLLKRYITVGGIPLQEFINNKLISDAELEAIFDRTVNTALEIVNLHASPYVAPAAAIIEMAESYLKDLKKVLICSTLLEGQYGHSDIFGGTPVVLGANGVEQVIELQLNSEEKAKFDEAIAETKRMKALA
The nature of experiment [4]: inhibition of 3D7 malaria parasite growth – strain 3D7 (AID 2306; call rule not given here;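 further: 0% = DMSO wells and 100% = chloroquine plus artemisinin control wells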). The settings on record: P. falciparum 3D7 erythrocytic growth, LDH absorbance, 72 h; at 2 µM; stronger effect = higher value.
Experiment [5] addresses Calcium-dependent protein kinase 1 (Plasmodium falciparum (isolate 3D7)) (UniProt P62344). Nature of the experiment: PfCDPK1 kinase inhibitors, biochemical, TCAMS library (AID 1159585; cut-off not given, nearly all actives have IC50 up to about 0.98 µM;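 further: inhibitors leave more ATP so luminescence rises with inhibition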). The settings on record: recombinant PfCDPK1, Kinase-Glo ATP depletion luminescence.
Experiment [6] deals with Plasmodium falciparum protein kinase 6 (PK6, PF3D7_1337100) (UniProt Q8IDW1). Nature of the experiment: PfPK6 kinase inhibitors, biochemical, TCAMS library (AID 1159586; call rule not given here). To be noted: recombinant PfPK6, Kinase-Glo ATP depletion luminescence.
Chain of Plasmodium falciparum protein kinase 6 (PK6, PF3D7_1337100) (Q8IDW1 1-305): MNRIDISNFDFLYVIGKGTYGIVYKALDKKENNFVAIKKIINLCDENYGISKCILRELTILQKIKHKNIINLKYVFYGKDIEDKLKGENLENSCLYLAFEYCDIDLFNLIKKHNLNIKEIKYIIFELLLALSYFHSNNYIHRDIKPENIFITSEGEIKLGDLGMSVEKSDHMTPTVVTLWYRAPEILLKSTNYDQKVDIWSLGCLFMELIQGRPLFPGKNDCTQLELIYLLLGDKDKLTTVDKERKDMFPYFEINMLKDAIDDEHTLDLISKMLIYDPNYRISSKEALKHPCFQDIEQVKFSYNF
Experiment [7] deals with Protein kinase 7 (PK7), Plasmodium falciparum 3D7 (PF3D7_0213400) (UniProt Q7YTF7). Nature of the experiment: inhibition of Plasmodium PK7 catalytic activity – biochemical, TCAMS antimalarial set, Kinase-Glo luminescence (AID 1159587; call rule not given here). The settings on record: recombinant PfPK7, Kinase-Glo ATP depletion luminescence. For orientation: Kinase-Glo measures the ATP left after a reaction by luminescence.
Chain of Protein kinase 7 (PK7), Plasmodium falciparum 3D7 (PF3D7_0213400) (Q7YTF7 1-343): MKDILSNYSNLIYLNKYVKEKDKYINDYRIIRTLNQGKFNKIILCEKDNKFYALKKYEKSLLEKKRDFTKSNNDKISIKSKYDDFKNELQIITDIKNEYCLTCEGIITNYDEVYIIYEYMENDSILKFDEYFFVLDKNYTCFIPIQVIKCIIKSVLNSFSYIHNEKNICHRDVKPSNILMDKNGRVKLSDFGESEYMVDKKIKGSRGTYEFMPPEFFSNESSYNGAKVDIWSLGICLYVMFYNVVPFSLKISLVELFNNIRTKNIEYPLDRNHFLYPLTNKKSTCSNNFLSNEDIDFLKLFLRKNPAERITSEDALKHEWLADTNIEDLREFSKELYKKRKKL

Experiment [8] addresses Calcium-dependent protein kinase 4 (Plasmodium falciparum (isolate 3D7)) (UniProt Q8IBS5). Nature of the experiment: PfCDPK4 kinase inhibitors, biochemical, TCAMS library (AID 1159588; cut-off not given, nearly all actives have IC50 up to about 0.91 µM). To be noted: recombinant PfCDPK4, Kinase-Glo ATP depletion luminescence.
The test system of experiment [9] is Aerobactin synthetase IucA (Klebsiella pneumoniae). Nature of the experiment: inhibition of K. pneumoniae IucA enzyme – biochemical, Tocris library, absorbance (AID 1345561; call rule not given here;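 further: 100% = enzyme without compound and 0% = no enzyme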). To be noted: purified IucA enzyme assay, absorbance (OD) read-out; stronger effect = lower value;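 tested at 8 µM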.
Experiment [10] can be described thus: viability loss with induced miR-34 in A549 – imaging, A549 dox-inducible miR-34, nuclei and caspase counts, primary screen (AID 1347080;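 active means compounds whose cell count with miR-34 switched on is under 0.7 times the count with it off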). The settings on record: A549 miR-34 inducible, Hoechst nuclei count, 48 h.
A short description of experiment [11]: galactose survival enhancers in mitochondrial complex I cybrids – cell-based, galactose medium, ATP luminescence, primary screen (AID 1645843;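 active means z-score of at least 1.8 in each of two replicates, scored against plate mean and spread of sample wells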;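 further: positive z means more ATP and so rescue of galactose-driven cybrid death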). The settings on record: complex I mutant cybrid cells, 72 h, stronger effect = higher value.
In experiment [12] the target is 6-phosphogluconate dehydrogenase, decarboxylating (Homo sapiens) (UniProt P52209). Nature of the experiment: inhibition of human phosphogluconate dehydrogenase – biochemical, recombinant enzyme, NADPH absorbance, primary screen (AID 1159550). The settings on record: recombinant 6PGD, NADPH absorbance 341 nm; at 10 µM; stronger effect = higher value.
Chain of 6-phosphogluconate dehydrogenase, decarboxylating (Homo sapiens) (P52209 whole entry, looked up): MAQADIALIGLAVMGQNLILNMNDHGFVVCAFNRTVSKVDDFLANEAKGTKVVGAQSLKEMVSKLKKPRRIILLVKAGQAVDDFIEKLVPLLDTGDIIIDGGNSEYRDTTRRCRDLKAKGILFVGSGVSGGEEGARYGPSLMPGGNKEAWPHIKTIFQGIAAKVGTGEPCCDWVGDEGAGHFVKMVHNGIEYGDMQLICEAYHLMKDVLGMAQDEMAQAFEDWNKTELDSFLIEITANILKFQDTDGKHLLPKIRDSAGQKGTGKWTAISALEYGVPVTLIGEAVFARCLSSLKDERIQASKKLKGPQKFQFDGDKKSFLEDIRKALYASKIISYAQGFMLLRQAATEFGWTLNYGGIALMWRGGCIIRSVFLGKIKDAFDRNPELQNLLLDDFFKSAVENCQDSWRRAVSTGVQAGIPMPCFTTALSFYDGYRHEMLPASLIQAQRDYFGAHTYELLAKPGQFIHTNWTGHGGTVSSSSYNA
Experiment [13] concerns the target NAD(+) hydrolase SARM1 (Homo sapiens) (UniProt Q6SZW1). Nature of the experiment: blocking NAD cleavage by SARM1 SAM-TIR – cell lysate, NAD-Glo luminescence (AID 1508614;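 active means compound whose remaining NAD level is above about 45 nM, limit read from the data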). The settings on record: SAM-TIR HEK293T lysate NADase, at 1 µM, stronger effect = higher value.
Experiment [14] concerns the target Mitogen-activated protein kinase 7 (Homo sapiens) (UniProt Q13164). Nature of the experiment: Gal4-ERK5 driven luciferase induction – cell-based, HTS, primary screen (AID 1508626;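 active means luciferase signal above three times the same-plate solvent-only control wells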;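 further: luciferase driven by Gal4-ERK5 fusion binding five Gal4 sites before minimal TATA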). To be noted: HeLa Gal4-ERK5 transactivation, 18 h, at 5 µM, stronger effect = higher value.
Experiment [15] is described as follows: compounds altering circadian rhythm period length – cell-based, LOPAC library, luminescence reporter (AID 2774; call rule not given here;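 further: values are relative to mean of DMSO wells on each plate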). To be noted: circadian reporter cells, at 7 µM, actives lie on both sides.
Experiment [16] is described as follows: blockers of cellular phospholipid synthesis – cell-based, LOPAC library, screen 4, primary screen (AID 1347384; call rule not given here). To be noted: animal cells, phospholipid biosynthesis inhibition screen; at 10 µM.

By inhibition is commonly meant the change of the read-out against control, counted positive when it falls. Broadly, the remaining activity is the signal under treatment as a percentage of the control signal.

Structures are written as SMILES. For some of these results: Measured potencies and affinities stand elsewhere. Activity calls are given as the source filed them.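 How the source made its calls, unless noted: active means at least 20% inhibition of 6-phosphogluconate dehydrogenase activity; inactive means the rest.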

Chain of NAD(+) hydrolase SARM1 (Homo sapiens) (Q6SZW1 whole entry, looked up, the tested form may be a part): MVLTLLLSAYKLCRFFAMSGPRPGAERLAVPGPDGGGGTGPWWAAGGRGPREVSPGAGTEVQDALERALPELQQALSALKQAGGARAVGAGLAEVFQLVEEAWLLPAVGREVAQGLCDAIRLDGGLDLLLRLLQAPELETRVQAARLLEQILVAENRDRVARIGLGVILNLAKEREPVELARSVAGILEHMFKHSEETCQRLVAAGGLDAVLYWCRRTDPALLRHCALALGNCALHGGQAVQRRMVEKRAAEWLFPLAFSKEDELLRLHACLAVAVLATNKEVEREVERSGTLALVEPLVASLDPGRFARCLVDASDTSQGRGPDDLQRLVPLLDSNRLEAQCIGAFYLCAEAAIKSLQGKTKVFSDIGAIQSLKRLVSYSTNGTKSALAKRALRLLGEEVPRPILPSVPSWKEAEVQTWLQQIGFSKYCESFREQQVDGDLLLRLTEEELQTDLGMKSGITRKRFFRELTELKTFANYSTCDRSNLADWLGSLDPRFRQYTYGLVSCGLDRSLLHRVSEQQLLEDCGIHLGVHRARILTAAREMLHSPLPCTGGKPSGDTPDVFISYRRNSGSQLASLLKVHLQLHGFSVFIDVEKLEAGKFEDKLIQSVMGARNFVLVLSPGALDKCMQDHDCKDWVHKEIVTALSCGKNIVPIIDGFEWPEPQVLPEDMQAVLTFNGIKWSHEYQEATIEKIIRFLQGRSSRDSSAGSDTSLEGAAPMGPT
Chain of Mitogen-activated protein kinase 7 (Homo sapiens) (Q13164 whole entry, looked up, the tested form may be a part): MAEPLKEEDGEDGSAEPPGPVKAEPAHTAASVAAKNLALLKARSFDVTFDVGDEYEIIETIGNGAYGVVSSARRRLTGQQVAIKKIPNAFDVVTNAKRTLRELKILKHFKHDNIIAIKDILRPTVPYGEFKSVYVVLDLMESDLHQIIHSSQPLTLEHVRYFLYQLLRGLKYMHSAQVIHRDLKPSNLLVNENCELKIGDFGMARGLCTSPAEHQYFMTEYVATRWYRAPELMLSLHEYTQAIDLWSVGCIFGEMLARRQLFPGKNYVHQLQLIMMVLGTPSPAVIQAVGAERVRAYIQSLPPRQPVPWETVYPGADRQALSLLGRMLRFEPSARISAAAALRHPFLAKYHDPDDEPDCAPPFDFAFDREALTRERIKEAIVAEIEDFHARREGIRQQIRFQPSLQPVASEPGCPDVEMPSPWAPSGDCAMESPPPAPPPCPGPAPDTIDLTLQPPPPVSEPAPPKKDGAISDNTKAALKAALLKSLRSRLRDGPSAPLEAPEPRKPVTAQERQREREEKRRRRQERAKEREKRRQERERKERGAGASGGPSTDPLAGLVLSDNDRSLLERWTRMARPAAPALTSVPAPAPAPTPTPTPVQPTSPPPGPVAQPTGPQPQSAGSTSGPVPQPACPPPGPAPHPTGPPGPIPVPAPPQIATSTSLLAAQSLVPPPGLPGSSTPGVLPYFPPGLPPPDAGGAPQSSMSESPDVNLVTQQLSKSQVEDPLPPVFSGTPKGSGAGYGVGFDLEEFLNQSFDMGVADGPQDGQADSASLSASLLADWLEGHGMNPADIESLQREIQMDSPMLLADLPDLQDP
Chain of Calcium-dependent protein kinase 4 (Plasmodium falciparum (isolate 3D7)) (Q8IBS5 whole entry, looked up): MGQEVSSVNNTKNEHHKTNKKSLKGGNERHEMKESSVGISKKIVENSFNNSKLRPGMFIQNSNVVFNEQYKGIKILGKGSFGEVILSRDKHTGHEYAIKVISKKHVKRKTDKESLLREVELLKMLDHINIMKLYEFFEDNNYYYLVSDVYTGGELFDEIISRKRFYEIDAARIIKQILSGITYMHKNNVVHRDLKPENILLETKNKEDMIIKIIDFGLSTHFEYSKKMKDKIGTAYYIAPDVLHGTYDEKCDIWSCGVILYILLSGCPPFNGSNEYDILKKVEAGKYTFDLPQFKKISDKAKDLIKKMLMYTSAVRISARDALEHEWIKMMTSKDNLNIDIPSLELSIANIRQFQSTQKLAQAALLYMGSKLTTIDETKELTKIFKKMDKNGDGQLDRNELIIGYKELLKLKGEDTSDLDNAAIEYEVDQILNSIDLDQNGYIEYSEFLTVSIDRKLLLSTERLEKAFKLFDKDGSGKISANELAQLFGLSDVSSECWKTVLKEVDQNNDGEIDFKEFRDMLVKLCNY
Chain of Calcium-dependent protein kinase 1 (Plasmodium falciparum (isolate 3D7)) (P62344 whole entry, looked up): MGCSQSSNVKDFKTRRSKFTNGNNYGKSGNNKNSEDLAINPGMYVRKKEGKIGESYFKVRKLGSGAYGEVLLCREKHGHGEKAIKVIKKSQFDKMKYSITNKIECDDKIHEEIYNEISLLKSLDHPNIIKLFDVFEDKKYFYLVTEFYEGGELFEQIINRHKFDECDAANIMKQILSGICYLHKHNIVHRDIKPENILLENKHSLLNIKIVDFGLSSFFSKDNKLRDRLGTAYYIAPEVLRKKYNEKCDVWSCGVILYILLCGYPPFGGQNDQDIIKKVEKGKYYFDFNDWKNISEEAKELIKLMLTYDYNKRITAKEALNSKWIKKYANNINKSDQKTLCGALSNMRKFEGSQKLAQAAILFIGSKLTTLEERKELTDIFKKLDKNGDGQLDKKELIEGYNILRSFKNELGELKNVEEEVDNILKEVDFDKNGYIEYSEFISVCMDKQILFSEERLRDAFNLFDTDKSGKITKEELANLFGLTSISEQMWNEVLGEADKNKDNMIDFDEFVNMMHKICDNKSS

On to `COC(=O)/C=C/C(=O)N[C@@H]1CC[C@@]2(O)[C@H]3Cc4ccc(O)c5c4[C@@]2(CCN3CC2CC2)[C@H]1O5`, for which the growth inhibition was 66% (active) in [1] and 95% (active) in experiment [4]. For the same molecule, the inhibition in [2] is 9% (inactive); in [3], -2% (inactive). For the same molecule, the outcome in experiment [5], in experiment [6], in experiment [7] and in experiment [8] was inactive. In addition, the remaining activity in experiment [9] was 109% (inactive). In addition, the fold change in experiment [10] (stronger effect = lower value) was 0.925 (inactive); in [10] (measured here: relative caspase fold change +Dox/-Dox), 0.877. Also, the cell count is 7410 in experiment [10] (measured here: total cells with miR-34 induction, stronger effect = lower value) and 8010 in experiment [10] (measured here: total cells without miR-34 induction). The z-score in experiment [11] was -0.405 (inactive).
Take `C[C@@H]1[C@H](O)[C@@H](C)/C=C/C=C/CC/C=C/C=C/C=C/C=C/C(O[C@H]2O[C@H](C)[C@@H](O)[C@H](N)[C@@H]2O)CC2O[C@](O)(CC(O)C(O)CCC(O)CC(O)CC(O)CC(=O)O[C@H]1C)CC(O)C2C(=O)O` (stereo partly drawn): in experiment [12], the inhibition was 8.65% (inactive). In addition, the remaining NAD in [13] is 10 nM (inactive). Further, the luciferase signal in [14] was 56 AU (inactive).
On the same counts, the results for `C[C@@H](CO)NC(=O)[C@@H]1C=C2c3cccc4[nH]cc(c34)C[C@H]2N(C)C1` are -3.88% (inactive), 10 nM (inactive) and 20 AU (inactive).
As for `CC[C@H]1CN2CC[C@@H]1C[C@H]2[C@H](O)c1cc[n+]([O-])c2ccc(OC)cc12`, the outcome in [5], in [6], in [7] and in [8] was inactive.
With `CO[C@H]1C[C@H](O[C@H]2CC[C@@]3(C)[C@H](CC[C@@H]4[C@@H]3CC[C@]3(C)[C@@H](C5=CC(=O)OC5)[C@@H](OC(C)=O)C[C@]43O)C2)O[C@@H](C)[C@@H]1O`, in experiment [12], the inhibition was 5.8% (inactive). In experiment [14], the luciferase signal was 32 AU (inactive).
`CC1(C)C(=O)C=C[C@]2(C)[C@H]3CC[C@@]4(C)[C@H](c5ccoc5)OC(=O)[C@H]5O[C@]54[C@]3(C)[C@H](O)C[C@@H]12`: the inhibition in [12] is 3.18% (inactive). Besides, in [14], the luciferase signal is 16 AU (inactive).
On to `O=C(O)COc1cc(Cl)c(Cl)cc1Cl`, for which the inhibition in [12] was 6.47% (inactive). The luciferase signal in experiment [14] was 60 AU (inactive).
On to `O=C(O)CNCP(=O)(O)O`, for which the inhibition in [12] was 3.86% (inactive). Also, the luciferase signal in experiment [14] is 40 AU (inactive).
On the same counts, the results for `C[C@H]1O[C@@H](O[C@H]2[C@@H](O)C[C@H](O[C@H]3[C@@H](O)C[C@H](O[C@H]4CC[C@@]5(C)[C@H](CC[C@@H]6[C@@H]5CC[C@]5(C)[C@@H](C7=CC(=O)OC7)[C@@H](O)C[C@]65O)C4)O[C@@H]3C)O[C@@H]2C)C[C@H](O)[C@@H]1O` are -2.27% (inactive) and 16 AU (inactive).
`NNCc1cccc(O)c1`: the period change in experiment [15] is -0.07 h (inactive). Besides, the inhibition in [12] is 15.8% (inactive).
For `COC(=O)[C@]1(C)CC[C@]2(C)CC[C@]3(C)C4=CCc5c(cc(O)c(O)c5C)[C@]4(C)CC[C@@]3(C)[C@@H]2C1`, the inhibition in experiment [12] is 5.04% (inactive). In addition, in experiment [14], the luciferase signal is 20 AU (inactive).
`CC(=O)OCC1=C(C(=O)O)N2C(=O)[C@@H](NC(=O)CCC[C@@H](N)C(=O)O)[C@H]2SC1`: the inhibition in [12] is -2.43% (inactive). Besides, in experiment [16], the molecule was called inactive. Moreover, the remaining NAD in experiment [13] is 10 nM (inactive).
Turning to `C/C=C(\C)C(=O)O[C@H]1C[C@@H](OC(C)=O)[C@@]2(C(=O)OC)CO[C@H]3[C@@H](O)[C@@](C)([C@]45O[C@@]4(C)[C@H]4C[C@@H]5O[C@@H]5OC=C[C@@]54O)[C@H]4[C@]1(CO[C@]4(O)C(=O)OC)[C@@H]32`, the inhibition in experiment [12] was 3.41% (inactive). Besides, in [14], the luciferase signal was 12 AU (inactive).

The record behind these values is PubChem BioAssay.
